AmpC det inh – blocks E. coli AmpC beta-lactamase in presence of detergent; P00811; purified AmpC, nitrocefin hydrolysis with detergent; Potency, µM (top dose mostly 28.7 µM); actives 0.09% (n = 71,000); AID 584; active = well fitted curve in the direction sought with a large enough effect; inconclusive = small, poorly fitted or top-dose-only effect
Target sequence (P00811 whole entry, looked up): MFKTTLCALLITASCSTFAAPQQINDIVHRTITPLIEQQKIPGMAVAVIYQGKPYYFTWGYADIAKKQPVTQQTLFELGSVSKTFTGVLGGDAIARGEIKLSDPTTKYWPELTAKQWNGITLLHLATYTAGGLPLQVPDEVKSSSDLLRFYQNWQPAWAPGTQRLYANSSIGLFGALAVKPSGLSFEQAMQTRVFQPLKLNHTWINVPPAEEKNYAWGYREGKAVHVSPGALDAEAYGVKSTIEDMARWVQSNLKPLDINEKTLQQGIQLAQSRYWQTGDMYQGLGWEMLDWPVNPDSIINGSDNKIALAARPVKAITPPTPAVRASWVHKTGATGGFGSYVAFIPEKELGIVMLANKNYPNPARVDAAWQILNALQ
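E. coli AmpC (5.3 nM) in 20 mM phosphate pH 7.0 with 0.01% Triton X-100, preincubated 15 min RT with compound; nitrocefin (2 uL of 800 uM stock) hydrolysis followed by 480 nm absorbance every 20 s over 4 min.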
AmpC nodet inh – blocks E. coli AmpC beta-lactamase in absence of detergent; P00811; AmpC nitrocefin hydrolysis, absorbance 480 nm, no detergent; Potency, µM (top dose mostly 28.7 µM); actives 1.8% (n = 71,000); AID 585
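Enzyme, pH 7.0 phosphate. Compound titrations were pre-incubated with AmpC for 15 min at room temperature before nitrocefin (stock 800 uM) addition; product formation was recorded at 480 nm every 20 s for 4 min.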
LT uptake inh – blocks cellular internalization of anthrax lethal toxin | Cells, anthrax lethal toxin internalization, FRET ratio (460/530) | Potency, µM (highest dose often 40 µM), hits mostly inhibitors | actives 0.67% (n = 70,000); note: nearly all actives have a fitted effect of over 50% in size
SmPrx2 inh – Schistosoma mansoni Prx2 inhibition | S. mansoni Prx2 activity coupled to TGR/GSH (TGR is thioredoxin glutathione reductase), NADPH fluorescence loss, qHTS | Potency, µM | actives 0.07% (n = 65,000) | AID 448
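Purified S. mansoni TGR and Prx2 in pH 7.4 phosphate buffer with EDTA and Tween-20 were preincubated with compounds for 15 min. Further NADPH/GSH was added, then a 2.5 mM H2O2 aliquot initiated turnover, followed kinetically by NADPH fluorescence.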
Hits are given with their value; ! = not active in a repeat; [ ] = dose if it differs, or a comment. Only some compounds are listed: those with a hit (about 2.4% of all), similar ones and a draw of the others. Unless noted, calls come from the whole dose curve.

Results for COc1cc(C)cc(OC)c1/C=C\C(=O)O ?
AmpC det inh: inactive[5.75 µM]; AmpC nodet inh: inactive[5.75 µM]; LT uptake inh: inactive[8 µM]; SmPrx2 inh: inactive

Results for COc1ccc(CCNc2oc(-c3ccc(C)cc3)nc2C#N)cc1OC ?
AmpC det inh: inactive; AmpC nodet inh: 4µM[single pt active]; LT uptake inh: inactive; SmPrx2 inh: inactive

What do the screens show for `N#C/C(=C\c1ccc(O)c(O)c1)C(=O)NCCCc1ccccc1`?
AmpC det inh: inactive; AmpC nodet inh: 0.2µM!; LT uptake inh: inconclusive; SmPrx2 inh: inactive

What do the screens show for `Nc1nc(C(=O)N2CCOCC2)nn1C(=O)c1ccc(Cl)cc1`?
AmpC det inh: inactive; AmpC nodet inh: 4µM[single pt active]; LT uptake inh: inactive; SmPrx2 inh: inactive

Results for Nc1ncnc2c1ncn2[C@@H]1CCCO1 ?
AmpC det inh: inactive; AmpC nodet inh: inactive; LT uptake inh: inactive; SmPrx2 inh: inactive

Results for Cc1cc(N2CCC(N(C)C3CCCC3)CC2)nc2cc(O)ccc12 ?
AmpC det inh: inactive; AmpC nodet inh: inactive; LT uptake inh: 3.2µM; SmPrx2 inh: inactive

How did CC1=C(CC[C@H](C)CO)O[C@@H]2C[C@@H]3[C@H]4CC[C@H]5C[C@@H](O)CC[C@]5(C)[C@@H]4CC(=O)[C@@]3(C)[C@@H]12 do in these assays?
AmpC det inh: inactive[5.75 µM]; AmpC nodet inh: inactive[5.75 µM]; LT uptake inh: inactive[8 µM]; SmPrx2 inh: inactive

What do the screens show for `N#CC(C#N)=NNc1ccc(OC(F)(F)F)cc1`?
LT uptake inh: 0.5µM

Results for C[C@@H]1CC[C@@]2(OC1)O[C@H]1[C@@H](O)[C@H]3[C@@H]4CC[C@H]5C[C@@H](O[C@@H]6O[C@H](CO)[C@H](O[C@@H]7O[C@H](CO)[C@@H](O)[C@H](O[C@@H]8OC[C@@H](O)[C@H](O)[C@H]8O)[C@H]7O[C@@H]7O[C@H](CO)[C@@H](O)[C@H](O[C@@H]8O[C@H](CO)[C@@H](O)[C@H](O)[C@H]8O)[C@H]7O)[C@H](O)[C@H]6O)[C@H](O)C[C@]5(C)[C@H]4CC[C@]3(C)[C@H]1[C@@H]2C ?
AmpC det inh: inactive; AmpC nodet inh: inactive; LT uptake inh: inconclusive

Results for Nc1ccn([C@H]2O[C@@H](COP(=O)(O)O)[C@@H](O)[C@H]2O)c(=O)n1 ?
AmpC det inh: inactive[5.75 µM]; AmpC nodet inh: inactive[5.75 µM]; LT uptake inh: inactive[8 µM]; SmPrx2 inh: inactive

What do the screens show for `O=C(COC(=O)c1ccccc1Nc1ccccc1)NCc1ccco1`?
AmpC det inh: inactive; AmpC nodet inh: inactive; LT uptake inh: inactive; SmPrx2 inh: inactive

Results for CCOc1ccc(-n2c(Cc3cc(=O)[nH]c(=O)[nH]3)nnc2SC(C)C)cc1 ?
AmpC det inh: inactive; AmpC nodet inh: inactive; LT uptake inh: inconclusive; SmPrx2 inh: inactive

Results for COc1ccc(CNc2oc(-c3ccccc3)nc2C#N)cc1 ?
AmpC det inh: inactive; AmpC nodet inh: 4µM[single pt active]; LT uptake inh: inactive; SmPrx2 inh: inactive

Results for CCc1ccc(NC(=O)NCCN2CCc3ccccc3C2)cc1 ?
AmpC det inh: inactive; AmpC nodet inh: inactive; LT uptake inh: inactive; SmPrx2 inh: inactive

What do the screens show for `CCCCCc1cc(O)cc(O)c1`?
AmpC det inh: inactive; AmpC nodet inh: inactive; LT uptake inh: inconclusive

Results for O=C(COc1ccc(Cl)cc1)Nc1nc(-c2cccs2)cs1 ?
AmpC det inh: inactive; AmpC nodet inh: inconclusive; LT uptake inh: 10µM; SmPrx2 inh: inactive

What do the screens show for `COc1cccc(Cn2c(=O)cnc3cnc(OC)nc32)c1`?
AmpC det inh: inactive; AmpC nodet inh: inactive; LT uptake inh: inactive; SmPrx2 inh: inactive

Results for CC1CCN(Cc2ccc(NC(=O)CC3Oc4ccccc4NC3=O)cc2)CC1 (stereo unspecified) ?
AmpC det inh: inactive; AmpC nodet inh: 4µM[single pt active]; LT uptake inh: inactive; SmPrx2 inh: inactive

What do the screens show for `[N-]=[N+]=N[C@@H]1[C@H](O)[C@H](CO)O[C@@H]1n1cnc2c(N)ncnc21`?
AmpC det inh: inactive[5.75 µM]; AmpC nodet inh: inactive[5.75 µM]; LT uptake inh: inconclusive; SmPrx2 inh: inactive

Results for O=C(CC1Oc2ccccc2NC1=O)NC1CC1 (stereo unspecified) ?
AmpC det inh: inactive; AmpC nodet inh: inactive; LT uptake inh: inactive; SmPrx2 inh: inactive

What do the screens show for `COCCCNCC(=O)Nc1ccc(OC(F)(F)F)cc1`?
AmpC det inh: inactive; AmpC nodet inh: inactive; LT uptake inh: inactive; SmPrx2 inh: inactive

What do the screens show for `CCOC(=O)C(C)Sc1nnc(Cc2cc(=O)[nH]c(=O)[nH]2)n1-c1ccc(OCC)cc1` (stereo unspecified)?
AmpC det inh: inactive; AmpC nodet inh: 4µM[single pt active]; LT uptake inh: inactive; SmPrx2 inh: inactive

What do the screens show for `O=C(Nc1cc[c]([Sb](=[O])([OH])[OH])cc1)c1ccccc1`?
AmpC det inh: inactive[5.75 µM]; AmpC nodet inh: 3.2µM[single pt active]; LT uptake inh: inactive[8 µM]; SmPrx2 inh: inactive

Results for O=C(CSc1nnnn1-c1ccccc1)Nc1nsc(-c2ccccc2)n1 ?
AmpC det inh: inactive; AmpC nodet inh: inactive; LT uptake inh: inactive; SmPrx2 inh: inactive

How did O=C(CN(C1CC1)S(=O)(=O)c1ccc(S(=O)(=O)NC2CCCCC2)cc1)Nc1ccccc1 do in these assays?
AmpC det inh: inactive; AmpC nodet inh: inactive; LT uptake inh: 10µM; SmPrx2 inh: inactive

What do the screens show for `C[C@]12Cc3cn4c(nc3C=C1CC[C@H]1[C@@H]2CC[C@@]2(C)[C@H]1CC[C@@]2(O)C#N)nc1ccccc14`?
AmpC det inh: inactive; AmpC nodet inh: inactive; LT uptake inh: inconclusive; SmPrx2 inh: inactive

How did Oc1ccc(Cl)cc1-c1cc(-c2ccccc2)n[nH]1 do in these assays?
AmpC det inh: inactive; AmpC nodet inh: 4µM[single pt active]; LT uptake inh: inconclusive; SmPrx2 inh: inactive

What do the screens show for `Cn1c(SCC(=O)NCc2ccc3c(c2)OCO3)nc2scc(-c3cccs3)c2c1=O`?
AmpC det inh: inactive; AmpC nodet inh: 16µM[single pt active]; LT uptake inh: inactive; SmPrx2 inh: inactive

Results for O=C(O)CCSc1ncnc2nc[nH]c12 ?
AmpC det inh: inactive[5.75 µM]; AmpC nodet inh: inactive[5.75 µM]; LT uptake inh: inactive[8 µM]; SmPrx2 inh: inactive

Results for O=C(NCCN1CCc2ccccc2C1)Nc1ccc(F)cc1 ?
AmpC det inh: inactive; AmpC nodet inh: 4µM[single pt active]; LT uptake inh: inconclusive; SmPrx2 inh: inactive

How did CCOC(=O)C(C)Sc1nnc(Cc2cc(=O)[nH]c(=O)[nH]2)n1-c1cccc(OC)c1 (stereo unspecified) do in these assays?
AmpC det inh: inactive; AmpC nodet inh: 4µM[single pt active]; LT uptake inh: inactive; SmPrx2 inh: inactive

Results for CCCC[S@@](=N)(=O)CC[C@@H](N)C(=O)O ?
AmpC det inh: inactive; AmpC nodet inh: inactive; LT uptake inh: inactive; SmPrx2 inh: inactive

What do the screens show for `COc1ccccc1C(=O)N(Cc1nc(-c2ccc(Cl)cc2)no1)C(C)C`?
AmpC det inh: inactive; AmpC nodet inh: inactive; LT uptake inh: 13µM; SmPrx2 inh: inactive

How did O=C(CN1CC(c2ccccc2)CC1=O)NCc1ccc(F)cc1 (stereo unspecified) do in these assays?
AmpC det inh: inactive; AmpC nodet inh: 4µM[single pt active]; LT uptake inh: inactive; SmPrx2 inh: inactive
